# Screens as filed in PubChem.
# Compounds with a hit are over-represented: about 1.7% of the library has one in this group of screens.
# GLP-1R agonist: GLP-1 receptor (human) agonism; P43220; HEK293 GLP-1R CRE-luciferase, luminescence, 4-6 h; cells express a hypersensitive GLP-1R form; Potency, µM (top dose mostly 45.6 µM), usual class: activators; actives 0.007% (n = 380,000); AID 624172
# Target sequence (P43220 whole entry, looked up): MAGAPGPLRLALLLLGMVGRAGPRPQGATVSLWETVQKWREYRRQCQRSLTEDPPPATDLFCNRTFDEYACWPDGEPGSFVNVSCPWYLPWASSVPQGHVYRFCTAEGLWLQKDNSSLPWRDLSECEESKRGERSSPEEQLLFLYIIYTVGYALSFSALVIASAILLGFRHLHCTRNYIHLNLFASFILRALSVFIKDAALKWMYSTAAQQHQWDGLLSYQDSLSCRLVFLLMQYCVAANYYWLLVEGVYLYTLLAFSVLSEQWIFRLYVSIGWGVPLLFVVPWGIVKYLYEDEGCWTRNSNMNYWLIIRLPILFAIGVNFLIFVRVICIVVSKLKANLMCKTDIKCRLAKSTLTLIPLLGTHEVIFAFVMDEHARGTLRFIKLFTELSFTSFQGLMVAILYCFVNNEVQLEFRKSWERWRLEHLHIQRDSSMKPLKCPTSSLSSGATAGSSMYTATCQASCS
# RGS4 inhibitor: blocks human RGS4-accelerated GTP hydrolysis; Transcreener GDP fluorescence polarization, RGS4-accelerated GTP hydrolysis; actives 0.039% (n = 390,000); Potency, µM (titrated, usually from 114 µM), usual class: inhibitors; AID 504845; further: nearly all actives have a fitted effect of over 75% in size
# Target sequence (P49798 whole entry, looked up): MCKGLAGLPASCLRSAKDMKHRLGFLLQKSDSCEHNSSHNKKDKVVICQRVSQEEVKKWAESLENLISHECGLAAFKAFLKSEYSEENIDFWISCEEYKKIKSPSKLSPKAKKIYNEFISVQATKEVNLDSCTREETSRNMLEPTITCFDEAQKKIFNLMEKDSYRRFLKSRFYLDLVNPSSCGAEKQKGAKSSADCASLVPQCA
#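 MLSMR compounds (23 nl, pin-transferred) preincubated 10 min at room temperature with a 500nM (2x) first reagent, then RGS4 at 900nM (2x) plus Transcreener GDP mix added; fluorescence polarization (620/688 nm) read before and after 90 min at 30 °C.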
# HEK293 tox: cytotoxicity in counter-screen for GLP-1R inverse agonists; HEK293 cAMP-luciferase reporter cells, luminescence, 24 h; Potency, µM (titrated, usually from 38.3 µM), usual class: inhibitors; actives 0.13% (n = 410,000); AID 624418;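 further: loss of luciferase light is scored as toxicity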
#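 Quantitative HTS format, 1536 wells, 200 cells/uL seeded. Compounds: 23 nL, 24 h, 37 °C. Detection: luciferase reagent, luminescence at 12 min RT; decreased signal taken as cytotoxic.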
# PTHR1 ag: activates the human parathyroid hormone receptor PTHR1. Potency, µM (series often up to 115 µM), hits mostly activators. Q03431. HEK293 GP2 PTHR1 cells, GloSensor cAMP luminescence, 1 h. actives 0.075% (n = 410,000); further: nearly all actives have a fitted effect of over 55% in size
#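 HEK-293-derived GP2 cells expressing PTHR1 and a GloSensor cAMP reporter, 3,000/well, plated overnight, given luciferin plus IBMX (each 0.5 mM as added) for 1 h at 37 °C, then compound for 1 h at 37 °C. Luminescence was read after 15 min at room temperature.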
# GLP-1R inv ag: inverse agonists of human GLP-1 receptor; Potency, µM (titrated, usually from 38.3 µM), hits mostly inhibitors; AID 624417; P43220; HEK293 GLP-1R CRE-luciferase, luminescence, 24 h; GLP-1R form is constitutively active; actives 1.6% (n = 410,000); further: nearly all actives have a fitted effect of over 55% in size
#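 Constitutively active GLP-1R drives a cAMP-responsive luciferase in stably transfected HEK293 cells; test compounds are added after overnight (12 h) attachment and left 24 hr, and signal loss in luminescence marks inhibition.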
# Numbers stand for hits; n = inactive; u = inconclusive; x = no result shown; [ ] = remark or other dose. The call rests on the fitted dose curve; in most records, active means well fitted curve in the direction sought with a large enough effect; inconclusive means small, poorly fitted or top-dose-only effect, or another doubt; inactive means no such curve, though single readings can be large; an effect the other way counts as inactive or inconclusive.
SMILES,GLP-1R agonist,RGS4 inhibitor,HEK293 tox,PTHR1 ag,GLP-1R inv ag
Cc1cccc(N2CCN(C(=O)c3ccc(Cl)c(S(=O)(=O)N4CCc5ccccc5C4)c3)CC2)c1C,n,n,n,n,7.08µM
CCC(C)(C)NC(=O)CSc1nc(Cc2ccccc2)nc2ccccc12,n,n,n,n,4.5µM
CCOC(=O)c1cn2nc(N3CCCCC3)ccc2n1,n,n,n,n,u
O=C(NCC1CCCO1)C(c1cccs1)N(Cc1ccccc1Cl)C(=O)c1ccc(-c2ccccc2)[nH]1 (stereo not given),n,n,n,n,2.51µM
Cc1cc(C(=O)CSc2nc(N)cc(N)n2)c(C)n1CCc1ccc(F)cc1,n,n,n,n,5.6µM
COc1ccc(-c2cc3nc(C)cc(-c4ccc(OC)cc4)n3n2)cc1,n,n,n,n,n
O=C(Nc1cccc(F)c1)c1cccnc1NCCc1ccccc1,n,n,n,n,10µM
OCCN(CCO)c1cc2c3ccccc3ccc2c2ccccc12,n,n,n,n,10µM
Cc1ccccc1-n1nnnc1SCC(=O)Nc1ccc(S(=O)(=O)N2CCCC2)cc1,n,n,n,n,11µM
CCOc1ccc(CCNC(c2nnc(-c3ccccc3)o2)c2ccccc2Cl)cc1OCC (stereo not given),x,n,n,n,10µM
CCN(CC)CCNc1nc(-n2nc(C)cc2C)nc2sc3c(c12)CC(C)(C)OC3,n,n,u,n,4.5µM
COc1ccc(Cl)cc1NC(=O)CCC(=O)N1CCOc2ccccc21,x,n,n,n,u
Fc1ccccc1-c1ccc(/C=N/Nc2nc3ccccc3[nH]2)o1,n,n,n,n,u
Cc1oc(-c2ccc(C(=O)NCc3ccccc3)cc2)nc1CN1CCc2ccccc21,x,n,n,n,10µM
CCN1C(=O)[C@H]2[C@@H](c3ccc(-c4cccc(Cl)c4)cc3)N[C@@](Cc3ccccc3)(C(=O)OC)[C@H]2C1=O,n,n,n,n,7.9µM
Cc1cc(N2CCN(C)CC2)nc2ccc(NC(=S)N3CCN(c4ccc(Cl)cc4)CC3)cc12,n,n,n,n,u
CCCn1nc(C(=O)Nc2nc(-c3ccccn3)cs2)c2ccccc2c1=O,n,n,5µM,n,u
O=C(c1cccc(Cl)c1)N(Cc1ccco1)Cc1ccccc1Cl,x,n,n,n,10µM
O=C1Nc2ccccc2/C1=N\N=C\c1ccc(O)c(O)c1,n,n,11µM,n,n
COc1cc(C(=O)N2CC(=O)Nc3ccc(C)cc3C2c2ccc(F)cc2)cc(OC)c1OC (stereo not given),x,n,n,n,n
COc1ccc(C(=O)Cn2c(NCCCO)nc3ccccc32)cc1,n,x,n,n,n
O=C(CN1CCN(CC(=O)Nc2ccccc2F)CC1)Nc1cccc(F)c1,n,n,n,n,n
Cc1ccc(SC[C@H](C)CN2CC[C@H](C)CCC2=O)cc1,n,n,n,n,u
O=C(NCCC1=CCCCC1)c1ccc2c(c1)ncn2-c1ccc(F)c(F)c1,x,n,n,n,n
O=C(N[C@H]1CCC(=O)N([C@H](CSc2ccc(Br)cc2)Cc2ccccc2)CC1)OCc1ccccc1,n,n,n,n,4µM
SMILES,GLP-1R agonist,RGS4 inhibitor,HEK293 tox,PTHR1 ag,GLP-1R inv ag
O=C(COc1ccc2c(c1)C(=O)CC1(CCCCC1)O2)NCc1ccccn1,n,n,n,n,n
CN(C)c1ccc(NC(=O)CN2CCN(CC(=O)Nc3ccc(Br)cc3)CC2)cc1,x,n,n,n,n
O=C(Cc1coc2ccc3ccccc3c12)NCc1ccccc1,n,n,n,n,u
O=C(c1cccc(NS(=O)(=O)c2ccc(F)c(F)c2)c1)N1CCN(C(c2ccccc2)c2ccccc2)CC1,n,n,n,n,3.98µM
Cc1cc(F)ccc1NC(=O)c1ccc(NS(=O)(=O)c2cc(C(C)(C)C)ccc2C)cc1,n,n,u,n,4.5µM
CCN(c1ccccc1)S(=O)(=O)c1cc(C(=O)Nc2ccc(Br)cc2)ccc1F,n,n,n,n,2.5µM
O=[N+]([O-])c1cc(C(F)(F)F)ccc1NCCc1c[nH]c2ccccc12,n,n,10µM,n,u
CCCCC1C2=C(CC(C)(C)CC2=O)OC2=C1C(=O)CC(C)(C)C2,n,n,n,n,8.9µM
Oc1ccc(CNc2ccc(F)cc2)c2cccnc12,n,u,n,n,u
Cc1ccc(-c2nnc(SCC(=O)NC(C)(C)C)nc2-c2ccc(C)cc2)cc1,x,n,n,n,11.2µM
NC(=O)C1=CN(C2OC(COP(=O)(O)OP(=O)(O)OC[C@H]3O[C@@H](n4cnc5c(N)ncnc54)[C@H](OP(=O)(O)O)[C@@H]3O)C(O)C2O)C=CC1 (stereo not given in full),x,13µM,x,x,x
N#CCCSC(=S)C1CCCC1=N (stereo not given),n,x,n,n,n
CCN(CC)S(=O)(=O)c1ccc(N2CC(C(=O)N3Cc4ccccc4CC3C(N)=O)CC2=O)cc1 (stereo not given),n,n,n,n,n
CN1CCN(CCc2nc3cc(NC(=O)COc4ccc(Cl)cc4)ccc3n2C)CC1,n,n[11.4 µM],n,n,10µM
COCCNC(=O)C1CCN(Cc2cc3ccccc3n2Cc2ccc(C)cc2)CC1,x,n,n,n,10µM
Cc1cccc(Oc2ccc(S(=O)(=O)N3CCCCC3)cc2NC(=O)C2=COCCO2)c1,n,n,n,n,10µM
CSC[C@H]1CN(CCc2ccccc2)C(=O)[C@@H]1CC(=O)Nc1ccc(Br)cc1,n,x,n,n,10µM
CCOC(=O)c1c(NC(=O)c2ccc(S(=O)(=O)N(CC(C)C)CC(C)C)cc2)sc2c1CCN(CC)C2,n,n,n,n,n
OC(COc1ccccc1)CN1CCN(C(c2ccccc2)c2ccccc2)CC1 (stereo not given),n,n,n,u,u
O=C(CN(Cc1ccccc1)S(=O)(=O)c1ccccc1)N/N=C/c1ccc2c(c1)OCO2,n,n,u,n,n
Cc1ccc(S(=O)(=O)N(C)c2ccc(OCC(=O)OCc3cccc(Br)c3)cc2)cc1,n,n,n,n,n
Cc1ccccc1S(=O)Cc1ccc(C(=O)NC2CC2)o1 (stereo not given),n,u,n,n,n
CC1CCN(C(c2cccs2)c2nnnn2Cc2ccccc2)CC1 (stereo not given),n,n[11.4 µM],n,n,10µM
